# Shown is part of a subset that was picked to be rich in the strongest signals.
# B1: AT1G15820(NC) (Arabidopsis thaliana) (protein)
# chain: MAMAVSGAVLSGLGSSFLTGGKRGATALASGVGDAIAPFSFGSLLGTQLLLMGWVESKRWVDFFNPDSQSVEWATPWSKTAENFANYTGDQGYPGGRFFDPLGLAGKNRDGVYEPDFEKLERLKLAEIKHSRLAMVAMLIFYFEAGQGKTPLGALGL
# Key:
# Assay in all cases: glycan array binding signal (z-score within array); higher = stronger binding
# Conditions in all cases: glycan notation: IUPAC condensed, linker removed
# Fuc(a1-2)Gal = target: Fuc(a1-2)Gal
# Procedure, shortened: (§1)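 Glycan array data came from 3228 arrays in the Consortium for Functional Glycomics database, and only arrays with an available protein sequence were kept. Glycan names were put into IUPAC-condensed notation, and columns mapping to the same glycan were averaged. The binding signal is a within-array Z-score, averaged across arrays of one protein sequence run at different concentrations or buffers and across linkers. A negative Z-score can be read as non-binding.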
# [1] = target: Fuc(a1-2)Gal(b1-3)GlcNAc(b1-2)Man(a1-3)[Fuc(a1-2)Gal(b1-3)GlcNAc(b1-2)Man(a1-6)]Man(b1-4)GlcNAc(b1-4)[Fuc(a1-6)]GlcNAc
# Procedure, shortened: as §1
# [2] = target: Fuc(a1-2)Gal(b1-3)GlcNAc(b1-3)[Neu5Ac(a2-6)Gal(b1-4)GlcNAc(b1-6)]Gal(b1-4)Glc
# Procedure, shortened: as §1
# [3] = target: Fuc(a1-2)Gal(b1-3)GlcNAc6S
# Procedure, shortened: as §1
# [4] = target: Fuc(a1-2)Gal(b1-3)[Fuc(a1-4)]GlcNAc
# Procedure, shortened: as §1
# [5] = target: Fuc(a1-2)Gal(b1-4)GlcNAc(b1-2)Man
# Procedure, shortened: as §1
# [6] = target: Fuc(a1-2)Gal(b1-4)GlcNAc(b1-3)Gal(b1-4)GlcNAc(b1-3)Gal(b1-4)GlcNAc
# Procedure, shortened: as §1
# [7] = target: Fuc(a1-2)Gal(b1-4)[Fuc(a1-3)]GlcNAc(b1-2)[Fuc(a1-2)Gal(b1-4)[Fuc(a1-3)]GlcNAc(b1-4)]Man(a1-3)[Fuc(a1-2)Gal(b1-4)[Fuc(a1-3)]GlcNAc(b1-2)Man(a1-6)]Man(b1-4)GlcNAc(b1-4)GlcNAc
# Procedure, shortened: as §1
# [8] = target: Fuc(a1-2)[Gal(a1-3)]Gal(b1-3)GalNAc
# Procedure, shortened: as §1
# [9] = target: Fuc(a1-2)[Gal(a1-3)]Gal(b1-3)GlcNAc
# Procedure, shortened: as §1
# [10] = target: Fuc(a1-2)[Gal(a1-3)]Gal(b1-4)Glc
# Procedure, shortened: as §1
# [11] = target: Fuc(a1-2)[GalNAc(a1-3)]Gal(b1-4)GlcNAc(b1-6)GalNAc
# Procedure, shortened: as §1
# [12] = target: Fuc(a1-2)[GalNAc(a1-3)]Gal(b1-4)[Fuc(a1-3)]GlcNAc(b1-3)GalNAc
# Procedure, shortened: as §1
# [13] = target: Fuc(a1-3)[Gal3S(b1-4)]Glc
# Procedure, shortened: as §1
# Gal(a1-3)Gal(b1-4)GlcNAc = target: Gal(a1-3)Gal(b1-4)GlcNAc
# Procedure, shortened: as §1
# [14] = target: Gal(a1-3)[Gal(a1-4)]Gal(b1-4)GlcNAc
# Procedure, shortened: as §1
# [15] = target: Gal(b1-3)GalNAc(a1-3)[Fuc(a1-2)]Gal(b1-4)GlcNAc
# Procedure, shortened: as §1
# [16] = target: Gal(b1-3)GlcNAc(a1-6)Gal(b1-4)GlcNAc
# Procedure, shortened: as §1
# [17] = target: Gal(b1-3)GlcNAc(b1-3)Gal(b1-4)GlcNAc(b1-6)[Gal(b1-3)GlcNAc(b1-3)]Gal(b1-4)Glc
# Procedure, shortened: as §1
# [18] = target: Gal(b1-3)GlcNAc(b1-3)GalNAc
# Procedure, shortened: as §1
# [19] = target: Gal(b1-3)GlcNAc(b1-6)[Gal(b1-3)]GalNAc
# Procedure, shortened: as §1
# [20] = target: Gal(b1-3)[Fuc(a1-4)]GlcNAc(b1-2)Man
# Procedure, shortened: as §1
# [21] = target: Gal(b1-4)GlcNAc(b1-3)Gal(b1-4)Glc
# Procedure, shortened: as §1
# [22] = target: Gal(b1-4)GlcNAc(b1-3)Gal(b1-4)GlcNAc(b1-3)Gal(b1-4)GlcNAc(b1-3)Gal(b1-4)GlcNAc(b1-2)Man(a1-3)[Gal(b1-4)GlcNAc(b1-3)Gal(b1-4)GlcNAc(b1-3)Gal(b1-4)GlcNAc(b1-3)Gal(b1-4)GlcNAc(b1-2)Man(a1-6)]Man(b1-4)GlcNAc(b1-4)GlcNAc
# Procedure, shortened: as §1
# [23] = target: Gal(b1-4)GlcNAc(b1-3)Gal(b1-4)GlcNAc(b1-3)Gal(b1-4)GlcNAc(b1-3)Gal(b1-4)GlcNAc(b1-3)Gal(b1-4)GlcNAc(b1-2)Man(a1-3)[Gal(b1-4)GlcNAc(b1-3)Gal(b1-4)GlcNAc(b1-3)Gal(b1-4)GlcNAc(b1-3)Gal(b1-4)GlcNAc(b1-3)Gal(b1-4)GlcNAc(b1-2)Man(a1-6)]Man(b1-4)GlcNAc(b1-4)GlcNAc
# Procedure, shortened: as §1
binder,measurement,setting,value
B1,glycan array binding signal (z-score),Fuc(a1-2)Gal,4.29
same,glycan array binding signal (z-score),[1],3.01
same,glycan array binding signal (z-score),[2],-0.346
same,glycan array binding signal (z-score),[3],-0.5
same,glycan array binding signal (z-score),[4],-0.307
same,glycan array binding signal (z-score),[5],0.457
same,glycan array binding signal (z-score),[6],-0.439
same,glycan array binding signal (z-score),[7],-0.506
same,glycan array binding signal (z-score),[8],0.211
same,glycan array binding signal (z-score),[9],-0.395
same,glycan array binding signal (z-score),[10],-0.243
same,glycan array binding signal (z-score),[11],-0.49
same,glycan array binding signal (z-score),[12],4.75
same,glycan array binding signal (z-score),[13],-0.315
same,glycan array binding signal (z-score),Gal(a1-3)Gal(b1-4)GlcNAc,-0.211
same,glycan array binding signal (z-score),[14],4.55
same,glycan array binding signal (z-score),[15],-0.432
same,glycan array binding signal (z-score),[16],-0.36
same,glycan array binding signal (z-score),[17],5.77
same,glycan array binding signal (z-score),[18],-0.541
same,glycan array binding signal (z-score),[19],-0.208
same,glycan array binding signal (z-score),[20],-0.282
same,glycan array binding signal (z-score),[21],3.65
same,glycan array binding signal (z-score),[22],0.202
same,glycan array binding signal (z-score),[23],0.01

# Reference: the supplement of paper PMC8728848
